Data from PubChem BioAssay (EPA / NIEHS).
Results filed as inconclusive are left out. Activity calls are given as the source filed them. The calls were made as follows, unless noted: active = hit-call score of the fitted dose curve at least 0.9, where 1 is the maximum; inconclusive = response in the unintended direction; inactive = score below 0.9.

Assays:
[1] = target: Nucleoli Translocation, AR (gene 367) (UniProt P10275); test: UPITT_HCI_U2OS_AR_TIF2_Nucleoli_Antagonist: University of Pittsburgh U2OS Androgen Receptor-Transcriptional Intermediary Factor 2 (AR-TIF2) Antagonism High Content Imaging Assay for Nucleoli Translocation (AID 2283997)
Procedure, shortened: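 U2OS cells expressing RFP-tagged human AR and GFP-tagged TIF2 were imaged by high-content fluorescence microscopy for red AR signal in the nucleolar region. Compounds were screened at 20 uM final (0.2% DMSO), with activity fitted relative to DHT as baseline.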

[2] = target: Nucleoli Translocation, AR (gene 367) (UniProt P10275); test: UPITT_HCI_U2OS_AR_TIF2_Nucleoli_Agonist: University of Pittsburgh U2OS Androgen Receptor-Transcriptional Intermediary Factor 2 (AR-TIF2) Agonism High Content Imaging Assay for Nucleoli Translocation (AID 2283998)
Procedure, shortened: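 Red-tagged human androgen receptor co-expressed with GFP-tagged TIF2 serves as the binding reporter. Primary testing used 20 uM final (0.2% DMSO); follow-up dose response covered 0.195 to 50 uM final (0.5% DMSO).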

[3] = target: Ratio of Nucleoli Translocation and Cytoplasm, AR (gene 367) (UniProt P10275); test: UPITT_HCI_U2OS_AR_TIF2_Nucleoli_Cytoplasm_Ratio_Agonist: University of Pittsburgh U2OS Androgen Receptor-Transcriptional Intermediary Factor 2 (AR-TIF2) Agonism High Content Imaging Assay for Ratio of Nucleoli Translocation and Cytoplasm (AID 2284000);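 also: hits raise the red nucleolar to cytoplasm ratio above vehicle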
Procedure, shortened: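 U2OS cells expressing RFP-tagged human AR and GFP-tagged TIF2 were imaged by high-content fluorescence microscopy. The endpoint is the ratio of nucleolar to cytoplasmic red fluorescence, fitted for gain of signal relative to DMSO. Concentration-response spanned 0.195 to 50 uM final (0.5% DMSO).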

[4] = CCTE_Shafer_MEA_acute_spike_number: CCTE's Neural Acute Assay for Total Number of Spikes, Shafer Lab (AID 2284008; active = hit-call score of the fitted dose curve at least 0.9, where 1 is the maximum; inactive = score below 0.9;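 as to AC50: curve fitted for decrease in spike count so AC50 reflects inhibitors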)
Procedure, shortened: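 Cortical neurons from rat, matured to DIV 13 or 15 on microelectrode arrays, are recorded at 37 C before and during 40-min exposure to 0.03-40 uM compound. Wells need >/= 10 active electrodes.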

[5] = CCTE_Shafer_MEA_acute_firing_rate_mean: CCTE's Neural Acute Assay for Mean Firing Rate, Shafer Lab (AID 2284009; active = hit-call score of the fitted dose curve at least 0.9, where 1 is the maximum; inactive = score below 0.9;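 also: analyzed for loss of signal so actives lower firing rate relative to DMSO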)
Procedure, shortened: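 Read-out: well-mean spike rate (spikes/recording length/electrodes), % change from 40 min pre-dose baseline to 40 min with compound. Rat cortical cultures, DIV 13 or 15, 37 C; 0.03-40 uM; DMSO as negative control.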

[6] = CCTE_Harrill_HTTr_Apoptosis_MCF7: CCTE's 6-hour Apoptosis Assessment for the High-Throughput Transcriptomics (HTTr) Platform, in MCF-7 cells cultured in DMEM + 10% fetal bovine serum, Harrill Lab (AID 2284011; active = hit-call score of the fitted dose curve at least 0.9, where 1 is the maximum; inactive = score below 0.9)
Procedure, shortened: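 Cells are dosed with test chemicals at eight concentrations and imaged 6 hours later for caspase-3/7 activity using a green fluorogenic detection reagent. Activity is fitted in both directions against DMSO controls.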

[7] = CCTE_Harrill_HTTr_CellCount_MCF7: CCTE's Cell Proliferation Assessment for the High-Throughput Transcriptomics (HTTr) Platform, Harrill Lab (AID 2284012);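 also: cells exposed to compound for six hours; intended direction is loss of nuclei count meaning fewer cells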
Procedure, shortened: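 MCF-7 cells were exposed for 6 h to an eight-point dilution series; Hoechst-labeled nuclei were counted by high content imaging. Curves were fitted bidirectionally against DMSO as negative control and baseline, with signal loss indicating reduced cell count.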

[8] = target: Ratio of Nucleoli Translocation and Cytoplasm, AR (gene 367) (UniProt P10275); test: UPITT_HCI_U2OS_AR_TIF2_Nucleoli_Cytoplasm_Ratio_Antagonist: University of Pittsburgh U2OS Androgen Receptor-Transcriptional Intermediary Factor 2 (AR-TIF2) Antagonism High Content Imaging Assay for Ratio of Nucleoli Translocation and Cytoplasm (AID 2283999);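 also: antagonists lower the DHT-driven ratio of nucleolar to cytoplasmic red signal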
Procedure, shortened: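 U2OS cells expressing RFP-tagged human AR and GFP-tagged TIF2; compounds tested at 20 uM final (0.2% DMSO) in primary screen, 0.195–50 uM (0.5% DMSO) for concentration response. Readout: nucleolar-to-cytoplasmic red fluorescence ratio by high-content imaging, fitted relative to DHT.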

DIO1 (gene 1733) = test: CCTE_GLTED_hDIO1: CCTE's human Deiodinase 1 (DIO1) Inhibition Assay, Great Lakes Toxicology and Ecology Division (GLTED) Lab (AID 2283987);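 also: isolated human DIO1 enzyme in a cell-free setup rather than cells; enzyme activity read as free iodide liberated from substrate via Sandell-Kolthoff colorimetry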
Procedure, shortened: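 Cell-free hDIO1 assay, triplicate plates. Absorbance of the Sandell-Kolthoff reaction reports enzyme-liberated iodide; iodinated chemicals or nitrite, iron and thiocyanate may interfere.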

[9] = CCTE_Simmons_MITO_basal_resp_rate: CCTE's HepG2 Seahorse XF Respirometric Screening Assay at Basal Respiratory State, Simmons Lab (AID 2284001; active = hit-call score of the fitted dose curve at least 0.9, where 1 is the maximum; inactive = score below 0.9); conditions: actives raise or lower the signal
Procedure, shortened: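 HepG2 cells were given test chemicals at 7 concentrations, 125 nM to 100 uM final, and oxygen consumption rate was read every 6 min (3 min mix, 3 min measure) over 72 min. Basal-phase OCR was fitted bidirectionally against DMSO.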

[10] = CCTE_Simmons_MITO_max_resp_rate: CCTE's HepG2 Seahorse XF Respirometric Screening Assay at Maximal Respiratory State [uncoupled], Simmons Lab (AID 2284002; active = hit-call score of the fitted dose curve at least 0.9, where 1 is the maximum; inactive = score below 0.9); conditions: actives raise or lower the signal
Procedure, shortened: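 Maximal respiration in HepG2 cells is recorded as OCR by Seahorse XF following FCCP injection. Compounds span 125 nM–100 uM final; activity is called in either direction against DMSO.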

[11] = CCTE_Simmons_MITO_inhib_resp_rate: CCTE's HepG2 Seahorse XF Respirometric Screening Assay at Inhibited Respiratory State [full ETC block], Simmons Lab (AID 2284006; active = hit-call score of the fitted dose curve at least 0.9, where 1 is the maximum; inactive = score below 0.9); conditions: actives raise or lower the signal
Procedure, shortened: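 HepG2 cells on Seahorse XF96; oxygen consumption measured after test compound, then FCCP, then rotenone/antimycin A injections over 72 min. Test chemicals at 7 concentrations, 125 nM–100 uM final. OCR fitted bidirectionally versus DMSO.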

[12] = CCTE_Simmons_MITO_viability: CellTiter-Glo Viability Assessment for CCTE's HepG2 Seahorse XF Respirometric Screening Assay [post-hoc], Simmons Lab (AID 2284007)
Procedure, shortened: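 HepG2 cells from the Seahorse XF respirometry run were exposed 90 min to a 7-point series, 125 nM–100 uM final, DMSO vehicle; ATP content then read by luciferase luminescence. Three biological replicates, technical singles; loss of signal fitted versus DMSO.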

[13] = CCTE_Harrill_HTTr_Viability_MCF7: CCTE's 6-hour Cell Viability Assessment for the High-Throughput Transcriptomics (HTTr) Platform, in MCF-7 cells cultured in DMEM + 10% fetal bovine serum, Harrill Lab (AID 2284010; active = hit-call score of the fitted dose curve at least 0.9, where 1 is the maximum; inactive = score below 0.9)
Procedure, shortened: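 Membrane integrity was scored by high-content imaging of propidium iodide dye exclusion after a 6 h exposure across an eight-point dilution series. Data were fitted bidirectionally relative to DMSO as negative control and baseline.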

[14] = CCTE_Harrill_HTTr_Viability_PRF_DMEM_24hr: (Pilot) CCTE's 24-hour Cell Viability Assessment for the High-Throughput Transcriptomics (HTTr) Platform, in MCF-7 cells cultured in phenol red-free DMEM + 10% charcoal-stripped fetal bovine serum, Harrill Lab (AID 2283980; active = hit-call score of the fitted dose curve at least 0.9, where 1 is the maximum; inactive = score below 0.9)
Procedure, shortened: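 MCF-7 cells in phenol red-free DMEM with 10% charcoal-stripped FBS, eight-point dilution series, 24 h exposure. Membrane integrity by propidium iodide exclusion with high content imaging; bidirectional fit vs DMSO.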

[15] = CCTE_Harrill_HTTr_Apoptosis_DMEM_6hr: (Pilot) CCTE's 6-hour Apoptosis Assessment for the High-Throughput Transcriptomics (HTTr) Platform, in MCF-7 cells cultured in DMEM + 10% fetal bovine serum, Harrill Lab (AID 2283981; active = hit-call score of the fitted dose curve at least 0.9, where 1 is the maximum; inactive = score below 0.9)
Procedure, shortened: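 Caspase-3/7 activation read by high content imaging with CellEvent Caspase 3/7 Green in MCF-7 cells (DMEM + 10% FBS), 6 h after dosing; eight-point dilution series. Bidirectional fitting relative to DMSO baseline.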

[16] = CCTE_Harrill_HTTr_Apoptosis_DMEM_12hr: (Pilot) CCTE's 12-hour Apoptosis Assessment for the High-Throughput Transcriptomics (HTTr) Platform, in MCF-7 cells cultured in DMEM + 10% fetal bovine serum, Harrill Lab (AID 2283982; active = hit-call score of the fitted dose curve at least 0.9, where 1 is the maximum; inactive = score below 0.9)
Procedure, shortened: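 MCF-7 cells in DMEM + 10% FBS, exposed 12 h to an eight-point dilution series; caspase-3/7 activation imaged with CellEvent Green. Bidirectional fit versus DMSO.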

[17] = CCTE_Harrill_HTTr_Apoptosis_DMEM_24hr: (Pilot) CCTE's 24-hour Apoptosis Assessment for the High-Throughput Transcriptomics (HTTr) Platform, in MCF-7 cells cultured in DMEM + 10% fetal bovine serum, Harrill Lab (AID 2283983; active = hit-call score of the fitted dose curve at least 0.9, where 1 is the maximum; inactive = score below 0.9)
Procedure, shortened: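 MCF-7 cells in DMEM + 10% FBS, eight-point dilution series, 24 h exposure. Caspase-3/7 activation imaged by high-content imaging with CellEvent Caspase 3/7 Green. Bidirectional curve fitting against DMSO baseline.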

[18] = CCTE_Harrill_HTTr_Apoptosis_PRF_DMEM_6hr: (Pilot) CCTE's 6-hour Apoptosis Assessment for the High-Throughput Transcriptomics (HTTr) Platform, in MCF-7 cells cultured phenol red-free DMEM + 10% charcoal-stripped fetal bovine serum, Harrill Lab (AID 2283984; active = hit-call score of the fitted dose curve at least 0.9, where 1 is the maximum; inactive = score below 0.9)
Procedure, shortened: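 MCF-7 cells in phenol red-free DMEM + 10% charcoal-stripped FBS, eight-point dilution series, 6 h exposure. Caspase-3/7 activation imaged by high-content imaging with CellEvent Caspase 3/7 Green; bidirectional fit versus DMSO baseline.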

[19] = CCTE_Harrill_HTTr_Apoptosis_PRF_DMEM_24hr: (Pilot) CCTE's 24-hour Apoptosis Assessment for the High-Throughput Transcriptomics (HTTr) Platform, in MCF-7 cells cultured in phenol red-free DMEM + 10% charcoal-stripped fetal bovine serum, Harrill Lab (AID 2283986; active = hit-call score of the fitted dose curve at least 0.9, where 1 is the maximum; inactive = score below 0.9)
Procedure, shortened: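 MCF-7 cells in phenol red-free DMEM with 10% charcoal-stripped FBS, exposed 24 h across an eight-point dilution series. Caspase-3/7 activation imaged with CellEvent Green by high content imaging; bidirectional fitting against DMSO.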

Measured: AC50

Nucleoli Translocation, AR (gene 367), sequence (P10275 whole entry, looked up): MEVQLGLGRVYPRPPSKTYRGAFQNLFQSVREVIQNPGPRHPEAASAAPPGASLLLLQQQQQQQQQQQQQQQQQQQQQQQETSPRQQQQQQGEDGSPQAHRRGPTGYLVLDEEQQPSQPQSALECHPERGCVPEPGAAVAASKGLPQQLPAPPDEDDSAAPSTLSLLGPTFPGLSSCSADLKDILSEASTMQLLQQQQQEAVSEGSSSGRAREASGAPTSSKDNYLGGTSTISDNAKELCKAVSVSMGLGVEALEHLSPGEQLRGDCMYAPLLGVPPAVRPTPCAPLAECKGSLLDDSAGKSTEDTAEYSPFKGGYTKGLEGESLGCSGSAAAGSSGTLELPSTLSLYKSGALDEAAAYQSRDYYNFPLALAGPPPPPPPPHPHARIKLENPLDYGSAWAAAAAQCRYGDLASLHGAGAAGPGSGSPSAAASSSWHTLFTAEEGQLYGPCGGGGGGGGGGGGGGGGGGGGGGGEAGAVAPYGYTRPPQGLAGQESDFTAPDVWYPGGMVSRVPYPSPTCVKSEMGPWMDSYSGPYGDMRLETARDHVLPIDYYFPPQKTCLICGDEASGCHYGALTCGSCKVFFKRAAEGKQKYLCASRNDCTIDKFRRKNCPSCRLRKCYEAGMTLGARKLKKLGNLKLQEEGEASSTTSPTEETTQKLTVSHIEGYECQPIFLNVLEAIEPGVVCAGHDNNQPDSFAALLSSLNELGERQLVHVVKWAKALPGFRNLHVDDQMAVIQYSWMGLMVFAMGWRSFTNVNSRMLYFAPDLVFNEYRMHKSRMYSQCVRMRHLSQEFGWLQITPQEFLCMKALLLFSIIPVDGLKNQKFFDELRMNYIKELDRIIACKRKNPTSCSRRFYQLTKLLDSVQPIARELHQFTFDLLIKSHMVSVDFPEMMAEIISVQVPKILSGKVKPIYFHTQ
Ratio of Nucleoli Translocation and Cytoplasm, AR (gene 367), sequence (P10275 whole entry, looked up): as above

CC1=C(C)S(=O)(=O)CCS1(=O)=O
inactive: [1] | [2] | [3] | [4] | [5] | [6] | [7]

CCOCCOCCO
inactive: [1] | [2] | [8] | [3] | [6] | [7]

Cc1cc(SC2=C(O)C[C@@](CCc3ccc(N)cc3)(C(C)C)OC2=O)c(C(C)(C)C)cc1CO
active: DIO1 (gene 1733) 66.3 µM
not listed: [14] | [15] | [16] | [17] | [18] | [19]
inactive: all other assays above

Cc1ccc(C(C)(C)C)c(O)c1
inactive: [10] | [11] | [12] | [5] | [6] | [7]
active: [9] 44.6 µM | [4] 10.3 µM

CCCCCCCCCC[N+](C)(C)[O-]
inactive: [1] | [2] | [8] | [3] | [6] | [7]

Nc1nc(=S)c2[nH]cnc2[nH]1
inactive: [1] | [2] | [3] | [4] | [5] | [6] | [7]

NCCOCCOCCN
inactive: [1] | [2] | [8] | [3] | [13] | [6]

C#CC(O)C(CC)CCCC (stereo unspecified)
inactive: [2] | [3] | [6] | [7]
active: [1] 22.5 µM | [8] 14.8 µM

CC(C)OC(=O)C(C)(C)Oc1ccc(C(=O)c2ccc(Cl)cc2)cc1
active: [9] 30.5 µM | [10] 37.2 µM
not listed: [3] | [4] | [5] | DIO1 (gene 1733) | [11] | [12]
inactive: all other assays above

O=Cc1ccccc1C=O
inactive: [1] | [2] | [8] | [13] | [6] | [7]
active: DIO1 (gene 1733) 49.3 µM
